Reference: PubChem BioAssay AID1159580 (chemical genetic matrix, 2015)
Values joined by “and” are separate entries in the source; they are usually repeats but may differ in a detail not shown here. Equal values may be shown once. About 2,000 (36%) of roughly 5,500 compounds were called active. Inconclusive results (about 18%) are left out. Rule as the data show it: active = normalized growth mostly below about 0.91 (no sharp cut-off); inconclusive = no clear call, values can overlap the other calls; inactive = mostly above about 0.92. The list shows a part of the results.

Test: chemical genetic growth profiling, strain panel (AID 1159580);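 also: tested at 20 µM; growth read once vehicle control cultures reached saturation at 30 °C; 1 = growth at the plate median or of vehicle wells; lower values mean less growth of the strain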
Settings: S. cerevisiae deletion strains, growth OD

Measured: normalized growth

COc1cc([C@@H]2c3cc4c(cc3C(OC3O[C@@H]5COC(C)O[C@H]5[C@H](O)[C@H]3O)C3COC(=O)[C@@H]32)OCO4)cc(OC)c1O (some centres undefined)
inactive: locus YAL021C, strain ccr4, hits give low values 1.03 | locus YAL026C, strain drs2, hits give low values 1.05 | locus YAL030W, strain snc1, hits give low values 1.05 | locus YBL061C, strain skt5, hits give low values 1.02 | locus YBR009C, strain hhf1, hits give low values 1.01 | locus YBR021W, strain FUR4, hits give low values 0.961 | locus YBR023C, strain chs3, hits give low values 1.03 | locus YBR171W, strain sec66, hits give low values 1.07 | locus YBR229C, strain ROT2, hits give low values 1.01 | locus YBR231C, strain swc5, hits give low values 1.03 | locus YBR279W, strain paf1, hits give low values 1.02 | locus YCL011C, strain gbp2, hits give low values 1.04 | locus YCL016C, strain dcc1, hits give low values 1.02 | locus YCL029C, strain bik1, hits give low values 0.989 | locus YCL069W, strain vba3, hits give low values 1.05 | locus YCR088W, strain abp1, hits give low values 1.04 | locus YDL005C, strain med2, hits give low values 1.02 | locus YDL035C, strain GPR1, hits give low values 0.996 | locus YDL040C, strain nat1, hits give low values 1.03 | locus YDL074C, strain BRE1, hits give low values 0.947 | locus YDL101C, strain DUN1, hits give low values 1 | locus YDL134C, strain PPH21, hits give low values 1.01 | locus YDL185W, strain tfp1, hits give low values 0.979 | locus YDL192W, strain arf1, hits give low values 0.991 | locus YDR001C, strain nth1, hits give low values 1.02 | locus YDR069C, strain doa4, hits give low values 1.04 | locus YDR101C, strain arx1, hits give low values 0.981 | locus YDR137W, strain rgp1, hits give low values 1.06 | locus YDR159W, strain sac3, hits give low values 0.987 | locus YDR162C, strain NBP2, hits give low values 1.03 | locus YDR195W, strain ref2 1.03 | locus YDR297W, strain sur2, hits give low values 1.02 | locus YDR318W, strain mcm21, hits give low values 1.01 | locus YDR334W, strain swr1, hits give low values 1.06 | locus YDR335W, strain msn5, hits give low values 1.05 | locus YDR388W, hits give low values 1 | locus YDR392W, strain spt3, hits give low values 0.948 | locus YDR502C, strain sam2, hits give low values 0.974 | locus YEL003W, strain gim4, hits give low values 1.04 | locus YEL037C, strain rad23, hits give low values 1.05 | locus YEL061C, strain CIN8 (second series), hits give low values 1.03 | locus YEL061C, strain CIN8, hits give low values 1.01 | locus YER015W, strain faa2, hits give low values 1.03 | locus YER016W, strain bim1, hits give low values 1.03 | locus YER110C, hits give low values 0.993 | locus YER111C, strain swi4, hits give low values 1.03 | locus YER155C, strain BEM2 (second series), hits give low values 1.05 | locus YER155C, strain BEM2, hits give low values 0.981 | locus YER167W, strain BCK2, hits give low values 0.998 | locus YFR010W, strain ubp6, hits give low values 1.02 | locus YGL078C, strain dbp3, hits give low values 0.976 | locus YGL086W, strain mad1, hits give low values 0.965 | locus YGL167C, strain pmr1, hits give low values 1.05 | locus YGL173C, strain kem1, hits give low values 1.02 | locus YGL227W, strain vid30, hits give low values 1.03 | locus YGL240W, strain doc1, hits give low values 0.994 | locus YGL248W, strain PDE1, hits give low values 1.01 | locus YGL253W, strain hxk2, hits give low values 1.05 | locus YGR078C, strain PAC10, hits give low values 1.01 | locus YGR135W, strain pre9, hits give low values 1.02 | locus YGR252W, strain gcn5, hits give low values 1.02 | locus YHR013C, strain ard1, hits give low values 1.04 | locus YHR027C, strain rpn1, hits give low values 1.01 | locus YHR030C, strain SLT2, hits give low values 0.998 and 1.06 | locus YHR079C, strain IRE1 (second series), hits give low values 0.992 | locus YHR079C, strain IRE1, hits give low values 1.12 | locus YHR094C, strain hxt1, hits give low values 0.995 | locus YHR129C, strain ARP1, hits give low values 0.998 | locus YHR142W, strain chs7, hits give low values 1.06 | locus YHR200W, strain rpn10, hits give low values 1 | locus YIL066C, strain RNR3, hits give low values 0.997 | locus YIL073C, strain SPO22, hits give low values 0.958 | locus YIL125W, strain kgd1, hits give low values 0.997 | locus YIR030C, strain dcg1, hits give low values 0.995 | locus YJL092W, strain hpr5, hits give low values 1.04 | locus YJL095W, strain BCK1 (second series), hits give low values 1.03 | locus YJL095W, strain BCK1, hits give low values 1.03 and 1.06 | locus YJL115W, strain asf1, hits give low values 1.04 | locus YJL129C, strain trk1, hits give low values 1.05 | locus YJL134W, strain LCB3, hits give low values 0.998 | locus YJL154C, strain vps35, hits give low values 1.02 | locus YJL164C, strain tpk1, hits give low values 1.05 | locus YJL166W, strain qcr8, hits give low values 1.02 | locus YJL168C, strain set2, hits give low values 0.998 | locus YJL187C, strain SWE1 (second series), hits give low values 1 | locus YJR043C, strain POL32, hits give low values 0.992 | locus YJR066W, strain TOR1, hits give low values 0.995 | locus YKL009W, strain mrt4, hits give low values 1.06 | locus YKL068W, hits give low values 0.995 | locus YKL085W, strain MDH1 (second series), hits give low values 1.01 | locus YKL085W, strain MDH1, hits give low values 1.01 | locus YKL160W, strain elf1, hits give low values 1.02 | locus YKL190W, strain CNB1, hits give low values 1.02 | locus YKR001C, strain vps1, hits give low values 1.01 | locus YKR026C, strain gcn3, hits give low values 1.04 | locus YKR091W, strain srl3, hits give low values 1.03 | locus YLL001W, strain dnm1, hits give low values 1.04 | locus YLL026W, hits give low values 1.04 | locus YLL041C, strain sdh2, hits give low values 1.02 | locus YLR027C, strain aat2, hits give low values 1.05 | locus YLR039C, strain RIC1, hits give low values 1.01 | locus YLR058C, strain SHM2, hits give low values 1.02 | locus YLR102C, strain apc9, hits give low values 0.999 | locus YLR113W, strain HOG1, hits give low values 1.06 | locus YLR221C, strain rsa3, hits give low values 1.04 | locus YLR258W, strain gsy2, hits give low values 1.03 | locus YLR262C, strain YPT6 (second series), hits give low values 1.05 | locus YLR262C, strain YPT6, hits give low values 1.01 | locus YLR268W, strain sec22, hits give low values 0.957 | locus YLR320W, strain mms22, hits give low values 1 | locus YLR330W, strain CHS5, hits give low values 1.02 | locus YLR342W, strain FKS1 (second series), hits give low values 1.01 | locus YLR342W, strain FKS1, hits give low values 1.02 | locus YLR357W, strain rsc2, hits give low values 1.04 | locus YLR370C, strain arc18, hits give low values 1.04 | locus YLR371W, strain rom2, hits give low values 0.979 | locus YLR384C, strain iki3, hits give low values 1.02 | locus YLR418C, strain cdc73, hits give low values 0.998 | locus YML016C, strain PPZ1, hits give low values 0.999 | locus YML032C, strain rad52, hits give low values 0.982 | locus YML120C, strain ndi1, hits give low values 1.03 | locus YML124C, strain tub3, hits give low values 0.996 | locus YMR058W, strain fet3, hits give low values 1.02 | locus YMR078C, strain ctf18, hits give low values 0.996 | locus YMR125W, strain sto1, hits give low values 1.07 | locus YMR129W, hits give low values 1.04 | locus YMR205C, strain PFK2, hits give low values 1.02 | locus YMR223W, strain ubp8, hits give low values 1 | locus YMR231W, strain pep5, hits give low values 1.03 | locus YMR307W, strain GAS1, hits give low values 1.06 | locus YNL067W, strain RPL9B, hits give low values 1.01 | locus YNL071W, strain lat1, hits give low values 1.04 | locus YNL153C, strain GIM3, hits give low values 1.02 | locus YNL183C, strain NPR1, hits give low values 0.995 | locus YNL209W, strain ssb2, hits give low values 1.03 | locus YNL233W, strain BNI4, hits give low values 0.991 | locus YNL248C, strain rpa49, hits give low values 1.02 | locus YNL250W, strain rad50, hits give low values 0.96 | locus YNL271C, strain bni1, hits give low values 0.984 | locus YNL298W, strain CLA4, hits give low values 0.994 | locus YNL307C, strain MCK1, hits give low values 0.996 | locus YNL322C, strain KRE1 (second series), hits give low values 1.03 | locus YNL322C, strain KRE1, hits give low values 1.01 | locus YNR049C, strain mso1, hits give low values 1.03 | locus YNR052C, strain pop2, hits give low values 0.985 | locus YOL012C, strain htz1 0.834 | locus YOL147C, strain pex11, hits give low values 1 | locus YOR001W, strain rrp6, hits give low values 1.03 | locus YOR061W, strain CKA2, hits give low values 0.996 | locus YOR069W, strain VPS5, hits give low values 0.991 | locus YOR070C, strain gyp1, hits give low values 1.04 | locus YOR080W, strain dia2, hits give low values 1.02 | locus YOR083W, strain WHI5, hits give low values 0.979 | locus YOR106W, strain vam3, hits give low values 1.04 | locus YOR136W, strain idh2, hits give low values 0.971 | locus YOR144C, strain elg1, hits give low values 0.998 | locus YOR184W, strain ser1, hits give low values 1 | locus YOR231W, strain MKK1, hits give low values 1.05 | locus YOR265W, strain rbl2, hits give low values 1.01 | locus YOR270C, strain vph1, hits give low values 1.15 | locus YOR290C, strain snf2, hits give low values 1.04 | locus YOR316C, strain cot1, hits give low values 0.997 | locus YPL051W, strain arl3, hits give low values 1.04 | locus YPL055C, strain LGE1, hits give low values 1.01 | locus YPL078C, strain atp4, hits give low values 1.04 | locus YPL106C, strain sse1, hits give low values 1.07 | locus YPL240C, strain hsp82, hits give low values 1.02 | locus YPL241C, strain CIN2, hits give low values 1.01 | locus YPL256C, strain CLN2, hits give low values 1.08 | locus YPR119W, strain clb2, hits give low values 0.998 | locus YPR141C, strain kar3, hits give low values 0.99 | locus YPR163C, strain tif3, hits give low values 0.985 | locus YPR167C, strain met16, hits give low values 1.01 | strain wtn01, hits give low values 0.97
